The results in this text go back to PubChem BioAssay (Tox21).

Results filed as inconclusive are left out. Entries that show only a call come without a potency. Activity calls are given as the source filed them. Unless noted, the call rests on the fitted dose curve.

A short description of one assay: qHTS assay for small molecule agonists of the p53 signaling pathway - cell viability (AID 651633).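 Further: p53RE-bla HCT reporter cells with a stable beta-lactamase p53 reporter; nearly all actives have a fitted effect of over 30% in size.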 The conditions noted are these: p53RE-bla HCT-116 viability, ATP luminescence, 16 h; series mostly up to 83.3 µM. The method in brief:
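Viability counter-read: CellTiter-Glo luminescence (30 min, room temperature) in the same p53RE-bla plates. These plates had been exposed to compounds for 16 h at 37 C.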
Turning to `Brc1c(NC2=NCCN2)ccc2nccnc12`, the compound was called inactive.

Consider `O=C1CC2CC1C1CCCC21` (stereo not drawn), for which the compound was called inactive.

Take `CC(C)(C)NCCNC(C)(C)C`: the result was inactive.

Take `COC(=O)CC(C)=O`: the compound was called inactive.

A short description of a further assay: qHTS assay for small molecules that induce genotoxicity in human embryonic kidney cells expressing luciferase-tagged ATAD5 - cell viability (AID 651634). Further: nearly all actives have a fitted effect of over 25% in size. The conditions noted are these: HEK293T ATAD5-luc cells viability, CellTiter-Fluor, 15.5 h; series mostly up to 83.3 µM. The method in brief: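 Seeding of 2,000 HEK293T ATAD5-luciferase cells per well preceded pin-tool compound transfer. Plates sat 15.5 hr at 37C under 5% CO2, then fluorescence was read after 30 min with CellTiter-Fluor.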
For the compound `O=C[C@H](O)[C@@H](O)[C@H](O)[C@H](O)CO`, the Potency entry was “inactive”.

With `CCOC(=O)c1cccc(N)c1`, the Potency entry was “inactive”.

In the case of `CCO[Si](CCC1CCC2OC2C1)(OCC)OCC` (stereo not drawn), the Potency entry is “inactive”.

Regarding `NC(=O)c1cn(Cc2c(F)cccc2F)nn1`, the Potency result is “inactive”.

As for `FC(F)OC(Cl)C(F)(F)F` (stereo not drawn), the Potency entry is “inactive”.

For `CN1C(=O)N(C)C(O)C1O` (stereo not drawn), the Potency result is “inactive”.

Consider `O=C1NC(=O)[C@@]2(CCOc3ccc(F)cc32)N1`, for which the Potency result was “inactive”.

In the case of `CCOC(=O)c1c(C)n(C)c2ccc(O)cc12`, the Potency result is “inactive”.

With `CC(C)c1cc2c(cc1S(=O)(=O)O)[C@@]1(C)CCC[C@@](C)(C(=O)O)[C@@H]1CC2`, the Potency entry was “inactive”.

In the case of `CC(=O)CC(C)C`, the Potency result is “inactive”.

For `CC(=O)OCC(=O)[C@@]1(O)CC[C@H]2[C@@H]3CCC4=CC(=O)CC[C@]4(C)[C@H]3C(=O)C[C@@]21C`, the Potency result was “inactive”.

For `CC(=O)CC(C)(C)C1CCCCC1`, the Potency entry is “inactive”.

With `CCc1ccc(O)c(OC)c1`, the Potency result was “inactive”.

`Cc1cc2c(cc1S(N)(=O)=O)S(=O)(=O)CCC2`: the Potency entry was “inactive”.

With `CC(=O)OCC(CCn1cnc2cnc(N)nc21)COC(C)=O`, the Potency result is “inactive”.

`Cc1c(O)cccc1O`: the Potency result is “inactive”.

On to `c1cnc(N2CCN(Cc3ccc4c(c3)OCO4)CC2)nc1`, for which the Potency entry was “inactive”.

Turning to `N=C(N)c1ccccc1`, the Potency entry is “inactive”.

For `N=c1nc(N2CCCCC2)cc(N)n1O`, the Potency entry is “inactive”.

Turning to `OCCCC1CCCCC1`, the Potency entry was “inactive”.

For `CC/C=C\CC/C=C/C(OCC)OCC`, the Potency result is “inactive”.

Regarding `COCCCOCCCOC`, the Potency entry was “inactive”.

Turning to `COc1ccc(CCN(C)CCCC(C#N)(c2cc(OC)c(OC)c(OC)c2)C(C)C)cc1OC` (stereo not drawn), the Potency result was “inactive”.

For `COc1nc(N)nc2c1ncn2[C@@H]1O[C@H](CO)[C@@H](O)[C@@H]1O`, the Potency result is “inactive”.

For the compound `CCN1CCC[C@H]1CNC(=O)c1cc(S(N)(=O)=O)ccc1OC`, the Potency entry was “inactive”.

For the compound `Oc1ccc(C2CNCCc3c2cc(O)c(O)c3Cl)cc1` (stereo not drawn), the Potency result was “inactive”.

Turning to `CN1CCC(=C2c3ccccc3CC(=O)c3sccc32)CC1`, the Potency result was “inactive”.

Take `Cc1ccc(Cl)cc1Cl`: the Potency entry was “inactive”.

In the case of `CC[N+](C)(C)c1cccc(O)c1`, the Potency result is “inactive”.

As to `COC(=O)CC(C)=O`, the Potency entry was “inactive”.

The next assay can be described thus: qHTS assay for small molecule disruptors of the mitochondrial membrane potential - cell viability (AID 720634).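 Further: human HepG2 liver cancer cells; nearly all actives have a fitted effect of over 20% in size.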 The note with it: HepG2 viability, ATP luminescence (CellTiter-Glo), 1 h; series mostly up to 83.2 µM. The method in brief:
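Measuring cytotoxicity alongside mitochondrial potential, the screen quantified ATP by luminescence in HepG2 cells after 1 hr compound incubation and a 30 min room-temperature CellTiter-Glo step.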
(In general: In qHTS, concentration-response curves come from the screen itself.)
On to `O=C[C@H](O)[C@@H](O)[C@H](O)[C@H](O)CO`, for which the Potency entry is “inactive”.

On to `CCO[Si](CCC1CCC2OC2C1)(OCC)OCC` (stereo not drawn), for which the Potency result is “inactive”.

With `FC(F)OC(Cl)C(F)(F)F` (stereo not drawn), the Potency result is “inactive”.

Turning to `CN1C(=O)N(C)C(O)C1O` (stereo not drawn), the Potency result is “inactive”.

With `CCOC(=O)c1c(C)n(C)c2ccc(O)cc12`, the Potency entry is “inactive”.

Take `O=C(CCCN1CCC(O)(c2cccc(C(F)(F)F)c2)CC1)c1ccc(F)cc1`: the Potency result is “inactive”.

As for `CC(C)c1cc2c(cc1S(=O)(=O)O)[C@@]1(C)CCC[C@@](C)(C(=O)O)[C@@H]1CC2`, the Potency result was “inactive”.

For the compound `CCN(Cc1ccncc1)C(=O)C(CO)c1ccccc1` (stereo not drawn), the Potency result was “inactive”.

Regarding `CC(=O)CC(C)C`, the Potency result was “inactive”.

`CC(=O)OCC(=O)[C@@]1(O)CC[C@H]2[C@@H]3CCC4=CC(=O)CC[C@]4(C)[C@H]3C(=O)C[C@@]21C`: the Potency result was “inactive”.

Consider `CC(=O)CC(C)(C)C1CCCCC1`, for which the Potency entry was “inactive”.

Turning to `CCc1ccc(O)c(OC)c1`, the Potency entry was “inactive”.

In the case of `CC(=O)OCC(CCn1cnc2cnc(N)nc21)COC(C)=O`, the Potency result is “inactive”.

For the compound `Cc1c(O)cccc1O`, the Potency result was “inactive”.

Regarding `c1cnc(N2CCN(Cc3ccc4c(c3)OCO4)CC2)nc1`, the Potency result was “inactive”.

`N=c1nc(N2CCCCC2)cc(N)n1O`: the Potency entry was “inactive”.

For `OCCCC1CCCCC1`, the Potency result is “inactive”.

For `COCCCOCCCOC`, the Potency entry was “inactive”.

Turning to `COc1ccc(CCN(C)CCCC(C#N)(c2cc(OC)c(OC)c(OC)c2)C(C)C)cc1OC` (stereo not drawn), the Potency result is “inactive”.

With `CS(=O)(=O)O`, the Potency result was “inactive”.

Consider `COc1nc(N)nc2c1ncn2[C@@H]1O[C@H](CO)[C@@H](O)[C@@H]1O`, for which the Potency result is “inactive”.

Turning to `Oc1ccc(C2CNCCc3c2cc(O)c(O)c3Cl)cc1` (stereo not drawn), the Potency result was “inactive”.

As to `COC(=O)c1c(Cl)c(Cl)c(C(=O)OC)c(Cl)c1Cl`, the Potency result was “inactive”.

As for `OC[C@]1(O)OC[C@@H](O)[C@H](O)[C@@H]1O`, the Potency entry is “inactive”.

Regarding `CN1CCC(=C2c3ccccc3CC(=O)c3sccc32)CC1`, the Potency result was “inactive”.

Take `Brc1c(NC2=NCCN2)ccc2nccnc12`: the Potency result is “inactive”.

As to `O=C1CC2CC1C1CCCC21` (stereo not drawn), the Potency result is “inactive”.

As to `CC(C)(C)NCCNC(C)(C)C`, the Potency entry is “inactive”.

As for `Cc1ccc(Cl)cc1Cl`, the Potency entry is “inactive”.

Turning to `CC[N+](C)(C)c1cccc(O)c1`, the Potency result is “inactive”.

Consider `COC(=O)CC(C)=O`, for which the Potency entry is “inactive”.

The nature of the next assay: qHTS assay for small molecule disruptors of the mitochondrial membrane potential (AID 720635; active means well fitted inhibition curve with a large enough effect in the signal ratio in the repeat runs; the % refers to the signal ratio; further: potency means the concentration at half of the fitted maximal effect). The note with it: HepG2 mitochondrial membrane potential, Mito-MPS dye ratio; series mostly up to 83.2 µM. The method in brief: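 Mitochondrial membrane potential tracked with Mito-MPS dye, red aggregates (ex 540/em 590 nm) against green monomers (ex 490/em 535 nm). Compound treatment 1 hr at 37C, dye 30 min in HepG2.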
For the compound `CCOC(=O)c1cccc(N)c1`, the Potency result is “inactive”.

As for `CCO[Si](CCC1CCC2OC2C1)(OCC)OCC` (stereo not drawn), the Potency result was “inactive”.

Consider `NC(=O)c1cn(Cc2c(F)cccc2F)nn1`, for which the Potency result is “inactive”.

As to `FC(F)OC(Cl)C(F)(F)F` (stereo not drawn), the Potency entry is “inactive”.

For `O=C1NC(=O)[C@@]2(CCOc3ccc(F)cc32)N1`, the Potency entry is “inactive”.

On to `CCOC(=O)c1c(C)n(C)c2ccc(O)cc12`, for which the Potency is 7.84 µM (active).

As to `CC(C)c1cc2c(cc1S(=O)(=O)O)[C@@]1(C)CCC[C@@](C)(C(=O)O)[C@@H]1CC2`, the Potency result was “inactive”.

Consider `CCN(Cc1ccncc1)C(=O)C(CO)c1ccccc1` (stereo not drawn), for which the Potency result was “inactive”.

`CC(=O)CC(C)C`: the Potency result is “inactive”.

As to `O=S(O)CO`, the Potency result was “inactive”.

`CC(=O)OCC(CCn1cnc2cnc(N)nc21)COC(C)=O`: the Potency entry is “inactive”.

Take `Cc1c(O)cccc1O`: the Potency result is “inactive”.

In the case of `c1cnc(N2CCN(Cc3ccc4c(c3)OCO4)CC2)nc1`, the Potency result is “inactive”.

Turning to `N=c1nc(N2CCCCC2)cc(N)n1O`, the Potency entry was “inactive”.

Take `OCCCC1CCCCC1`: the Potency result is “inactive”.

Regarding `COCCCOCCCOC`, the Potency result is “inactive”.

For the compound `CC(C)(CC(=O)O)C(=O)O`, the Potency entry was “inactive”.

Turning to `CCN1CCC[C@H]1CNC(=O)c1cc(S(N)(=O)=O)ccc1OC`, the Potency result was “inactive”.

For `Oc1ccc(C2CNCCc3c2cc(O)c(O)c3Cl)cc1` (stereo not drawn), the Potency entry is “inactive”.

Take `COC(=O)c1c(Cl)c(Cl)c(C(=O)OC)c(Cl)c1Cl`: the Potency result is “inactive”.

`OC[C@]1(O)OC[C@@H](O)[C@H](O)[C@@H]1O`: the Potency result was “inactive”.

Regarding `O=C1CC2CC1C1CCCC21` (stereo not drawn), the Potency result is “inactive”.

Consider `COC(=O)CC(C)=O`, for which the Potency result was “inactive”.
